Source: PubChem BioAssay AID1159580 (chemical genetic matrix, 2015)
Out of some 5,500 compounds screened, about 2,000 (36%) were called active. About 18% were inconclusive and are not listed. Cut-off read from the data, not from the text of the source: active = normalized growth mostly below about 0.91 (no sharp cut-off); inconclusive = no clear call, values can overlap the other calls; inactive = mostly above about 0.92. This is one part of the list.

Assay: chemical genetic growth profiling, strain panel (AID 1159580);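 note: tested at 20 µM; growth read once vehicle control cultures reached saturation at 30 °C; 1 = growth at the plate median or of vehicle wells; lower values mean less growth of the strain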
Details: S. cerevisiae deletion strains, growth OD
[1] = locus YDL101C, strain DUN1, stronger effect = lower value
[2] = locus YHR030C, strain SLT2, stronger effect = lower value

Measured: normalized growth

CC(C)(C)c1ccc(Oc2ncccc2NC(=O)c2ccccc2C(F)(F)F)cc1
inactive: locus YAL013W, strain DEP1, stronger effect = lower value 0.986 | locus YBR229C, strain ROT2, stronger effect = lower value 1.01 | [1] 1.02 | locus YDL134C, strain PPH21, stronger effect = lower value 0.996 | locus YDR150W, strain NUM1, stronger effect = lower value 1.06 | locus YEL061C, strain CIN8, stronger effect = lower value 1 | locus YGR078C, strain PAC10, stronger effect = lower value 0.992 | [2] 0.934 | locus YHR087W, strain rtc3, stronger effect = lower value 1 | locus YJL187C, strain SWE1, stronger effect = lower value 0.998 | locus YJR043C, strain POL32, stronger effect = lower value 0.948 | locus YJR075W, strain HOC1, stronger effect = lower value 0.988 | locus YKL190W, strain CNB1, stronger effect = lower value 1 | locus YLR039C, strain RIC1, stronger effect = lower value 0.982 | locus YLR058C, strain SHM2 (second series), stronger effect = lower value 0.986 | locus YLR085C, strain ARP6, stronger effect = lower value 0.972 | locus YLR262C, strain YPT6, stronger effect = lower value 0.967 | locus YML094W, strain GIM5, stronger effect = lower value 1.03 | locus YMR219W, strain ESC1, stronger effect = lower value 0.999 | locus YMR263W, strain SAP30, stronger effect = lower value 1.01 | locus YMR307W, strain GAS1, stronger effect = lower value 0.876 | locus YNL153C, strain GIM3, stronger effect = lower value 1 | locus YNL298W, strain CLA4 (second series), stronger effect = lower value 0.987 | locus YNL322C, strain KRE1, stronger effect = lower value 1 | locus YNR030W, strain Alg12, stronger effect = lower value 0.993 | locus YPL055C, strain LGE1, stronger effect = lower value 0.996 | locus YPL241C, strain CIN2, stronger effect = lower value 0.987 | locus YPR135W, strain CTF4, stronger effect = lower value 0.984

O=S(=O)(Nc1ccccc1Sc1c(Cl)cncc1Cl)c1ccc(Cl)cc1
inactive: locus YAR019C, strain CDC15, stronger effect = lower value 0.981 | locus YBL105C, strain PKC1, stronger effect = lower value 0.987 | locus YBR135W, strain CKS1, stronger effect = lower value 0.985 | locus YBR136W, strain MEC1, stronger effect = lower value 0.987 | locus YBR160W, strain CDC28, stronger effect = lower value 0.988 | locus YDL017W, strain CDC7, stronger effect = lower value 0.986 | locus YDL028C, strain MPS1, stronger effect = lower value 0.995 | [1] 0.973 | locus YDL108W, strain KIN28, stronger effect = lower value 0.985 | locus YDL132W, strain cdc53, stronger effect = lower value 0.974 | locus YDL214C, strain PRR2, stronger effect = lower value 1 | locus YDR052C, strain DBF4, stronger effect = lower value 0.984 | locus YDR054C, strain cdc34, stronger effect = lower value 0.974 | locus YDR226W, strain ADK1, stronger effect = lower value 0.985 | locus YDR477W, strain SNF1, stronger effect = lower value 0.99 | locus YER123W, strain YCK3, stronger effect = lower value 1 | locus YER133W, strain GLC7, stronger effect = lower value 1 | locus YFL009W, strain cdc4, stronger effect = lower value 0.98 | locus YFL029C, strain CAK1, stronger effect = lower value 0.985 | locus YFR003C, strain YPI1, stronger effect = lower value 0.98 | locus YFR019W, strain FAB1, stronger effect = lower value 0.998 | locus YFR028C, strain CDC14, stronger effect = lower value 0.986 | locus YGR040W, strain KSS1, stronger effect = lower value 0.993 | locus YGR052W, strain FMP48, stronger effect = lower value 1.07 | locus YGR092W, strain DBF2, stronger effect = lower value 0.988 | [2] 1.13 | locus YHR079C, strain IRE1, stronger effect = lower value 1 | locus YHR082C, strain KSP1, stronger effect = lower value 1.27 | locus YHR205W, strain SCH9, stronger effect = lower value 0.981 | locus YIL147C, strain SLN1, stronger effect = lower value 0.988 | locus YJL095W, strain BCK1, stronger effect = lower value 0.974 | locus YJL128C, strain PBS2, stronger effect = lower value 0.916 | locus YJL157C, strain FAR1, stronger effect = lower value 0.997 | locus YJR016C, strain ILV3, stronger effect = lower value 0.974 | locus YJR066W, strain TOR1 (second series), stronger effect = lower value 1 | locus YJR066W, strain TOR1, stronger effect = lower value 1.26 | locus YKL048C, strain ELM1, stronger effect = lower value 0.955 | locus YKL067W, strain YNK1, stronger effect = lower value 0.978 | locus YKL101W, strain HSL1, stronger effect = lower value 0.958 | locus YKL193C, strain SDS22, stronger effect = lower value 0.977 | locus YKL203C, strain TOR2, stronger effect = lower value 1.06 | locus YLR113W, strain HOG1, stronger effect = lower value 0.995 | locus YLR133W, strain CKI1, stronger effect = lower value 0.979 | locus YLR403W, strain SFP1, stronger effect = lower value 1 | locus YML070W, strain DAK1, stronger effect = lower value 0.995 | locus YMR001C, strain CDC5, stronger effect = lower value 0.984 | locus YMR205C, strain PFK2 (second series), stronger effect = lower value 0.998 | locus YMR277W, strain FCP1, stronger effect = lower value 0.978 | locus YNL006W, strain LST8, stronger effect = lower value 0.982 | locus YNL020C, strain ARK1, stronger effect = lower value 0.978 | locus YNL161W, strain CBK1, stronger effect = lower value 0.98 | locus YNL183C, strain NPR1, stronger effect = lower value 0.961 | locus YNL207W, strain RIO2, stronger effect = lower value 0.985 | locus YNL222W, strain SSU72, stronger effect = lower value 0.994 | locus YNL307C, strain MCK1 (second series), stronger effect = lower value 0.978 | locus YOL078W, strain AVO1, stronger effect = lower value 0.96 | locus YOL136C, strain PFK27, stronger effect = lower value 1 | locus YOR061W, strain CKA2, stronger effect = lower value 0.991 | locus YOR119C, strain RIO1, stronger effect = lower value 1.01 | locus YOR231W, strain MKK1, stronger effect = lower value 0.998 | locus YOR329C, strain SCD5, stronger effect = lower value 0.989 | locus YPL031C, strain PHO85, stronger effect = lower value 0.995 | locus YPL153C, strain RAD53, stronger effect = lower value 0.994 | locus YPL204W, strain HRR25, stronger effect = lower value 1 | locus YPL209C, strain IPL1, stronger effect = lower value 0.99 | locus YPL256C, strain CLN2, stronger effect = lower value 0.97 | locus YPR025C, strain CCL1, stronger effect = lower value 0.992 | locus YPR106W, strain ISR1, stronger effect = lower value 0.968 | locus YPR111W, strain DBF20, stronger effect = lower value 0.959 | strain NNK1, stronger effect = lower value 0.963 | strain TSCII, stronger effect = lower value 0.985
